This note sets out measurements from PMC5700166.

Where a chain is given by its changes, count along the chain named.

Common to all, as to experiment: protein-binding microarray (PBM); PBM: ~300 nM protein, 6 mM HEPES pH 7.8, 80 mM KCl, 0.5 mM EDTA, 0.5 mM EGTA, 6% glycerol, 35 ng/ul poly-dIdC, 1% milk, 1 h, room temperature; Ap Aiptasia and Nv Nematostella (sea anemones) / Co Capsaspora / Aq Amphimedon (sponge) / Dm Drosophila / Hu human; RHD is the Rel homology domain; high values mean tight binding
What all share (settings): dsDNA, one strand shown

The target of test [1] is T1, GST-Nv-NF-kB (Cys allele) (Nematostella vectensis, UniProt E5G601 2-411).
T1 sequence: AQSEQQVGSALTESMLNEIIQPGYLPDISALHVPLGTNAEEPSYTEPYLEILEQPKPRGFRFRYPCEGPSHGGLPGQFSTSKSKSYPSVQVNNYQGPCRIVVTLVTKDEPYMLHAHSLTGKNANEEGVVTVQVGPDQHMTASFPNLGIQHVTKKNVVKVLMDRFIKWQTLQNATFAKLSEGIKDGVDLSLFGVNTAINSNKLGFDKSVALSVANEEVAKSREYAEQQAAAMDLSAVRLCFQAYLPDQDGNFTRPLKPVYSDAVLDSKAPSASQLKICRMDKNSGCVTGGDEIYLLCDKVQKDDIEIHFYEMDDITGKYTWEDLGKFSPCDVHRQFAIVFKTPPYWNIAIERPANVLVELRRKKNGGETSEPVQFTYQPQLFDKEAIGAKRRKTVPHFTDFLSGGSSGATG

The next test concerns the target T2, GST-Aq-NF-kB (Amphimedon queenslandica, UniProt A9Y5G7 2-389).
T2 sequence: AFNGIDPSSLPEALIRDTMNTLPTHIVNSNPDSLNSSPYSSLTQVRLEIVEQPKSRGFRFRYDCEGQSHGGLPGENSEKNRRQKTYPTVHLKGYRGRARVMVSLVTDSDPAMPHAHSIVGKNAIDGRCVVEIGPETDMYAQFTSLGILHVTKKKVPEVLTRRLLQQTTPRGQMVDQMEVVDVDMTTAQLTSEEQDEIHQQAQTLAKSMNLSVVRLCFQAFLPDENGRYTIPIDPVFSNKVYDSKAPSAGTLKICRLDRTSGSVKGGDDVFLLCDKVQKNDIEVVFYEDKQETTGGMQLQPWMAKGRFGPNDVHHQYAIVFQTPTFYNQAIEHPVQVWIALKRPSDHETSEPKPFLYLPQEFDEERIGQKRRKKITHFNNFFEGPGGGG

A further test concerns the target GST-Hu-p50 (Homo sapiens, UniProt P19838 7-356).
Test [2] concerns the target T3, GST-Nv-NF-kB (Ser allele) (Nematostella vectensis, UniProt A7UNT2 2-411).
T3 sequence: T1 sequence with Q21R, C66S, S207N, E215Q, V217A, E225K, A268E, D399E

In another test the target is T4, GST-Co-NF-kB (Capsaspora owczarzaki, UniProt F1ARL5 200-546).
T4 sequence: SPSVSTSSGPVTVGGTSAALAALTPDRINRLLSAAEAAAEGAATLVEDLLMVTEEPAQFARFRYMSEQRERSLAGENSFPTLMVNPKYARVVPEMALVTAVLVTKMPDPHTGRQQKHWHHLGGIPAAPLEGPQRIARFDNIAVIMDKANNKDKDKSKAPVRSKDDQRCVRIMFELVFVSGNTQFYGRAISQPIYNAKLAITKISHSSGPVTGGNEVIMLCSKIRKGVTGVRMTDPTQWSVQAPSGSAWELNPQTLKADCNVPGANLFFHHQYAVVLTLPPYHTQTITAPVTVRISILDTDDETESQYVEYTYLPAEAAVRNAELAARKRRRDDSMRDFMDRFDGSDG

Another test addresses T5, GST-Dm-Relish (Drosophila melanogaster, UniProt Q94527 99-473).
T5 sequence: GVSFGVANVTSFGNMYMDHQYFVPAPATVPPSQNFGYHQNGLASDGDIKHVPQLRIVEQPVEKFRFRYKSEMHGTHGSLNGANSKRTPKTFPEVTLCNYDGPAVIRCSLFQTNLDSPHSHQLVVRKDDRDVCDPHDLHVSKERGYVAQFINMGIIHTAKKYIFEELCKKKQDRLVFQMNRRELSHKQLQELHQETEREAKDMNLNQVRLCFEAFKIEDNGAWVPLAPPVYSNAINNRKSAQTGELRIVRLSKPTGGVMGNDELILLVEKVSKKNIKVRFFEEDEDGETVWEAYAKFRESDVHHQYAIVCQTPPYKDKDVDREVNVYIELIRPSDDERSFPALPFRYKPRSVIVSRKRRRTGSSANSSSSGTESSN

In the next test the target is T6, GST-Ap-NF-kB RHD (Exaiptasia pallida (Aiptasia), UniProt A0A913YAJ5 2-422).
T6 sequence: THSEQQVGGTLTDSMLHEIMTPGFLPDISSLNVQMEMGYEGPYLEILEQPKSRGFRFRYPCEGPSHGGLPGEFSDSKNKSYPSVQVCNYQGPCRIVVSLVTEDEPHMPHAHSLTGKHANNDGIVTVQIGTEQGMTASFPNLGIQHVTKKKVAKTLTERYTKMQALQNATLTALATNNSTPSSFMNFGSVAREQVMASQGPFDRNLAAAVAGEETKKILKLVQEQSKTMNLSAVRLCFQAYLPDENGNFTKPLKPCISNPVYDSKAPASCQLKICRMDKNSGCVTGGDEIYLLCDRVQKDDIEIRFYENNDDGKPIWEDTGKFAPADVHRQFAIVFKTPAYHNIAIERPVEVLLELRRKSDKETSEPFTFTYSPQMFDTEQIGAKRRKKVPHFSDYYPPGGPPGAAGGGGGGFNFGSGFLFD

Chain of GST-Hu-p50 (P19838 7-356): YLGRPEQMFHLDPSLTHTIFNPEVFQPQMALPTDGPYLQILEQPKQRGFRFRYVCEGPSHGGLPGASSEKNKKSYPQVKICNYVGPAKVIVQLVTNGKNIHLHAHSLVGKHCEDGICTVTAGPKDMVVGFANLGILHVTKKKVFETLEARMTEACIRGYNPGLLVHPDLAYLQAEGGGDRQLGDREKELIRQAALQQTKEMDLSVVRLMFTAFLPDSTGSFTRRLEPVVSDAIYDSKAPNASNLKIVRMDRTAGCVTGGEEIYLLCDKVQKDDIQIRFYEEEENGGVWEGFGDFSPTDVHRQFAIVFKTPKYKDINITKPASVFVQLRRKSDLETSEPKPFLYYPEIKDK

Turning to “CCGATTAACATCAGAAATTGCCCTGATGTTAATCGGGTCTTGATTCGCTTGACGCTGCTG”, the binding signal was found to be 1.33 z-score in test [1], 2.44 z-score with GST-Aq-NF-kB and 1.68 z-score with GST-Hu-p50.

Turning to “CCGATTAACATCAAAGTGGGAAATGATGTTAATCGGGTCTTGATTCGCTTGACGCTGCTG”, the binding signal amounted to 3.3 z-score in test [1]; 2.91 z-score in test [2]; 2.54 z-score in the test with GST-Co-NF-kB; 1.64 z-score in the test with GST-Aq-NF-kB; 2.09 z-score with GST-Hu-p50.

As to “CCGATTAACATCAAGGAATTTTCTGATGTTAATCGGGTCTTGATTCGCTTGACGCTGCTG”, the binding signal in test [1] came out at 1.08 z-score; with GST-Dm-Relish, 1.93 z-score; with GST-Aq-NF-kB, 2.26 z-score; in the test with GST-Hu-p50, 1.18 z-score.

“CCGATTAACATCAAAAATTACCATGATGTTAATCGGGTCTTGATTCGCTTGACGCTGCTG”: the binding signal is 1.73 z-score in test [1]; 3.14 z-score in test [2]; 3.14 z-score with GST-Dm-Relish; 1.73 z-score with GST-Aq-NF-kB; 2.52 z-score in the test with GST-Hu-p50.

Consider “CCGATTAACATCATTCCGGGAAATGATGTTAATCGGGTCTTGATTCGCTTGACGCTGCTG”, for which the binding signal in test [1] worked out at 2.87 z-score; in test [2], 3.44 z-score; with GST-Co-NF-kB it was 2.74 z-score; with GST-Aq-NF-kB, 1.95 z-score; with GST-Hu-p50, 1.99 z-score.

With “CCGATTAACATCAAAAACTTTCCTGATGTTAATCGGGTCTTGATTCGCTTGACGCTGCTG”, the binding signal in test [2] came to 1.54 z-score; with GST-Dm-Relish, 2.34 z-score; with GST-Aq-NF-kB it was 2.68 z-score; with GST-Hu-p50, 1.25 z-score.

Take “CCGATTAACATCAAATTTCCGGGTGATGTTAATCGGGTCTTGATTCGCTTGACGCTGCTG”: the binding signal in test [2] was 1.31 z-score; with GST-Co-NF-kB it was 1.32 z-score; with GST-Aq-NF-kB, 1.44 z-score; in the test with GST-Hu-p50, 1.02 z-score.

Take “CCGATTAACATCATAATGGGAAATGATGTTAATCGGGTCTTGATTCGCTTGACGCTGCTG”: the binding signal in test [1] was 2.83 z-score; in test [2], 2.35 z-score; in the test with GST-Co-NF-kB it was 1.93 z-score; with GST-Aq-NF-kB it was 1.68 z-score; with GST-Hu-p50 it was 2.18 z-score.

“CCGATTAACATCAGTTTGGGAAATGATGTTAATCGGGTCTTGATTCGCTTGACGCTGCTG”: the binding signal in test [1] came to 2.49 z-score; in test [2], 2.26 z-score; with GST-Co-NF-kB, 2.36 z-score; with GST-Aq-NF-kB it was 1.19 z-score; with GST-Hu-p50, 1.46 z-score.

As to “CCGATTAACATCAGGTAAATACCTGATGTTAATCGGGTCTTGATTCGCTTGACGCTGCTG”, the binding signal in test [1] came out at 2.06 z-score; in test [2], 3.12 z-score; with GST-Dm-Relish it was 4.77 z-score; with GST-Aq-NF-kB it was 4.2 z-score; with GST-Hu-p50, 2.11 z-score.

On to “CCGATTAACATCACCACCACCCCTGATGTTAATCGGGTCTTGATTCGCTTGACGCTGCTG”, for which the binding signal with GST-Ap-NF-kB RHD is 1.55 z-score; with GST-Co-NF-kB it was 2.34 z-score; in the test with GST-Dm-Relish, 1.39 z-score; in the test with GST-Aq-NF-kB, 1.75 z-score; with GST-Hu-p50, 2.36 z-score.

For “CCGATTAACATCAATTCCCAAAATGATGTTAATCGGGTCTTGATTCGCTTGACGCTGCTG”, the binding signal stood at 2.17 z-score in test [1]; 2.29 z-score in test [2]; 1.45 z-score in the test with GST-Co-NF-kB; 1.29 z-score in the test with GST-Dm-Relish; 1.31 z-score with GST-Aq-NF-kB; 1.25 z-score with GST-Hu-p50.

Take “CCGATTAACATCAGGTATTTTACTGATGTTAATCGGGTCTTGATTCGCTTGACGCTGCTG”: the binding signal in test [2] is 2.63 z-score; with GST-Dm-Relish, 4.67 z-score; with GST-Aq-NF-kB it was 1.93 z-score; with GST-Hu-p50, 2 z-score.

As to “CCGATTAACATCAAAATTTCCGGTGATGTTAATCGGGTCTTGATTCGCTTGACGCTGCTG”, the binding signal is 1.02 z-score in test [2], 1.67 z-score in the test with GST-Dm-Relish, 3.05 z-score in the test with GST-Aq-NF-kB and 2.46 z-score with GST-Hu-p50.

Regarding “CCGATTAACATCAAAATTTACCGTGATGTTAATCGGGTCTTGATTCGCTTGACGCTGCTG”, the binding signal amounted to 1.63 z-score in test [1]; 3.7 z-score in test [2]; 1.05 z-score in the test with GST-Co-NF-kB; 3.37 z-score with GST-Dm-Relish; 2.12 z-score in the test with GST-Aq-NF-kB; 2.17 z-score with GST-Hu-p50.
